Experimental data as given in the supplement of paper PMC5662767.
Where a name gives a salt, the structure may show the parent alone.

Test system: Drosophila S2 cl14 SmoIP sensor cells
Test: normalized SmoIP GFP fluorescence (untreated unstimulated = 0%, untreated Hh-stimulated = 100%); higher = more Smo activation sensor fluorescence
Details: compound concentration: 2 uM, 24 h
[1] = stimulation: Hh conditioned medium (+Hh)
[2] = stimulation: mock conditioned medium (-Hh)
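Also: flow cytometry read-out as median GFP intensity of gated cells, compounds added 30 min before Hh-conditioned or mock medium, mock-treated cells serving as unstimulated baseline.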

SMILES	normalized SmoIP GFP fluorescence [1] [%]	normalized SmoIP GFP fluorescence [2] [%]
CC(=O)O[C@]1(C(C)=O)CC[C@H]2[C@@H]3C=C(C)C4=CC(=O)CC[C@]4(C)[C@H]3CC[C@@]21C [Megestrol-Acetate]	106	-0.804
Cc1cc(Nc2ncc(Cl)c(Nc3ccccc3S(=O)(=O)C(C)C)n2)c(OC(C)C)cc1C1CCNCC1	113	3.77
CC(=O)Nc1nc2c(Oc3cc(-c4ccc(C(F)(F)F)cc4)ncn3)cccc2s1	111	-4.7
C#Cc1cccc(Nc2ncnc3cc(OC)c(OCCCCCCC(=O)NO)cc23)c1	128	29.7
C=CCn1c(=O)c2cnc(Nc3ccc(N4CCN(C)CC4)cc3)nc2n1-c1cccc(C(C)(C)O)n1	58.7	-13.9
NC(=O)C(c1ccccc1)(c1ccccc1)[C@@H]1CCN(CCc2ccc3c(c2)CCO3)C1 [darifenacin-hydrobromide]	116	0.0767
COc1cc2ncnc(Sc3nnc(C)s3)c2cc1OC [sklb1002]	107	-0.491
CN(C[C@@H]1COCCO1)S(=O)(=O)Nc1ccc2ccc3ncc(-c4cnn(C)c4)cc3c(=O)c2c1	79.1	16.3
Oc1ccc([C@H]2COc3cc(O)ccc3C2)cc1 [equol]	107	-3.9
CN[C@H]1CC[C@@H](c2ccc(Cl)c(Cl)c2)c2ccccc21 [sertraline-hcl]	108	2.46
Nc1nccc(Oc2ccc(NC(=O)c3c[nH]cc(-c4ccc(F)cc4)c3=O)cc2F)c1Cl	88.3	-6.34
CCCCCCCN(CC)CCCC(O)c1ccc(NS(C)(=O)=O)cc1 (stereo unspecified) [ibutilide-fumarate]	108	-6.16
CN1CCN(c2ccc3nc(-c4c(N)c5c(F)cccc5[nH]c4=O)[nH]c3c2)CC1 [dovitinib]	240	72.9
CN1CCN(CCCN2c3ccccc3Sc3ccc(C(F)(F)F)cc32)CC1 [trifluoperazine-dihydrochloride]	108	4
COc1cc2ncnc(Nc3ccc(F)c(Cl)c3)c2cc1OCCCN1CCOCC1 [Gefitinib]	116	-4.53
Cc1c(CN2CCN(C(=O)[C@H](C)O)CC2)sc2c(N3CCOCC3)nc(-c3cnc(N)nc3)nc12	69.8	-4.35
CN(C)Cc1ccc(S(=O)(=O)n2ccc(/C=C/C(=O)NO)c2)cc1 [resminostat-ras2410]	140	-5.8
c1ccc(CC2=NCCN2)cc1 [tolazoline-hcl]	103	-1.74
COc1cc2ncnc(Nc3cccc(Cl)c3)c2cc1OC [ag-1478-tyrphostin-ag-1478]	157	-12.9

SMILES	normalized SmoIP GFP fluorescence [1] [%]	normalized SmoIP GFP fluorescence [2] [%]
NC(=O)N1CCC(CC(=O)N2CCC(C3c4ncc(Br)cc4CCc4cc(Cl)cc(Br)c43)CC2)CC1 (stereo unspecified)	127	10.1
Cc1ccccc1C(=O)Nc1ccc(C(=O)N2CCCC(N(C)C)c3ccccc32)cc1 (stereo unspecified) [mozavaptan]	105	-2.08
COCC(=O)NC/C=C/c1ccc2ncnc(Nc3ccc(Oc4ccc(C)nc4)c(C)c3)c2c1	71.1	2.43
COC(=O)[C@]12CCC(C)(C)C[C@H]1[C@H]1C(=O)C=C3[C@@]4(C)C=C(C#N)C(=O)C(C)(C)[C@@H]4CC[C@@]3(C)[C@]1(C)CC2 [bardoxolone-methyl]	102	0.986
Cc1cc(CN2CCN(c3c(Br)cnc4nc(-c5ccc(N6CCN(C)CC6)cc5)[nH]c34)CC2)no1	123	20.5
CNS(=O)(=O)Cc1ccc2[nH]cc(CCN(C)C)c2c1 [Sumatriptan-succinate]	99.3	1.57
C[C@@H]1C(=O)O[C@H]2C[C@@]34[C@H]5C[C@@H](C(C)(C)C)[C@]36[C@@H](OC(=O)[C@@H]6O)O[C@@]4(C(=O)O5)[C@]21O [ginkgolide-a]	99.5	-2.08
CO[C@H]1C[C@@H]2CC[C@@H](C)[C@@](O)(O2)C(=O)C(=O)N2CCCC[C@H]2C(=O)O[C@H]([C@H](C)C[C@@H]2CC[C@@H](O)[C@H](OC)C2)CC(=O)[C@H](C)/C=C(\C)[C@@H](O)[C@@H](OC)C(=O)[C@H](C)C[C@H](C)/C=C/C=C/C=C/1C [Rapamycin]	26.9	19.1
Cc1c(Cn2c(C)nc3c(C(=O)O)cc(N4CCOCC4)cc32)cccc1C(F)(F)F	108	0.966
Cc1ccccc1C(OCCN(C)C)c1ccccc1 (stereo unspecified) [orphenadrine-citrate-norflex]	142	-11.7
O=C(c1ccc(F)cc1)N1CCC[C@H](c2nc(-c3ccc(F)cc3)no2)C1	156	-7.78
COc1cc2nc(N3CCN(C(=O)C4COc5ccccc5O4)CC3)nc(N)c2cc1OC (stereo unspecified) [Doxazosin-mesylate]	105	8.14
CC(=O)Nc1nc(C)c(-c2ccc(Cl)c(S(=O)(=O)NCCO)c2)s1	130	-1.13
Oc1c2ccccc2c2c3c(cccc13)N=N2	121	66
CCc1nc(N)nc(N)c1-c1ccc(Cl)cc1 [Pyrimethamine]	101	0.702
NC(=O)c1noc([C@H](CCCC2CCCCC2)CC(=O)NO)n1	126	-6.97
O=C(/C=C/c1ccc(O)c(O)c1)c1ccc(O)cc1O [butein]	77.1	3.58
Cc1c(OCC(F)(F)F)ccnc1C[S+]([O-])c1nc2ccccc2[nH]1 (stereo unspecified) [Lansoprazole]	104	-1.13
COc1cc(-c2ncn(/C=C\C(=O)OC(C)C)n2)cc(C(F)(F)F)c1	98.3	-0.889
